# Screens deposited in PubChem BioAssay by NMMLSC.
# Rows were chosen to be rich in hits. Some 2.2% of all compounds tested hit in one or more screens of this group.
# MEKK3 PB1 HTS: raises or lowers MEK5 binding to the human MEKK3 PB1 domain. Q99759. 290,000 tested, 1.4% active. bead-based flow cytometry, Alexa488-MEK5 binding to MEKK3; actives lie on both sides; 0 = blocked by unlabeled MEK5, 100 = vehicle. AID 1529. binding response (% of control), % at 10 µM;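 active = binding response more than 3 SD above or below the average of its plate-row segment, actives on both sides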;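 note: Alexa488 bead fluorescence after subtracting the streptavidin-only scavenger bead signal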
# Target sequence (Q99759 whole entry, looked up, the tested form may be a part): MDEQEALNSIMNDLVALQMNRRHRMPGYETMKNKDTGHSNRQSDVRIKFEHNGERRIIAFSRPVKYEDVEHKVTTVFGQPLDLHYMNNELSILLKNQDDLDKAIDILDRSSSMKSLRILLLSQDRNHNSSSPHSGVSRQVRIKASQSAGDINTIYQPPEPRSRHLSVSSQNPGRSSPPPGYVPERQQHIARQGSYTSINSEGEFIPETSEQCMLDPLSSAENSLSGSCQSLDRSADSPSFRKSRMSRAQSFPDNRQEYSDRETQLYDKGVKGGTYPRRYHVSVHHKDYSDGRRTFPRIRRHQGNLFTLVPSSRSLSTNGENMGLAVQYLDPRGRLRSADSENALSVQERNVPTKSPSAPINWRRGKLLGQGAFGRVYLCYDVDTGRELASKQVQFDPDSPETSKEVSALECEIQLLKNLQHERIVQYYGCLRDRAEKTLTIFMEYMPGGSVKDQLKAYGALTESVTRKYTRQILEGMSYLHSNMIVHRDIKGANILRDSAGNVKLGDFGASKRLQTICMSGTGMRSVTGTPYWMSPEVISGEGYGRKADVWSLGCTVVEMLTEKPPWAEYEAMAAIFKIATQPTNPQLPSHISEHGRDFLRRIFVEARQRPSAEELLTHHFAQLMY
# MEKK2mut PB1 HTS: signal of MEK5 binding to mutant human MEKK2 PB1 domain. bead flow cytometry, Alexa488-MEK5 binding to MEKK2 mutant. percent response, % at 10 µM. 290,000 tested, 0.35% active; in the data active = percent response above about 24%, passing the limit was not always enough
# VLA-4 inh: inhibition in a human VLA-4 binding assay | P13612 | 330,000 tested, 0.2% active | AID 2557 | VLA-4 expressing cells, ligand binding flow cytometry | inhibition, % (about 7 µM as worked out from the volumes in the protocol); in the data active = inhibition above about 50%
# MEKK2 WT-MEK5: raises or lowers MEK5 binding to wildtype human MEKK2 PB1 domain | bead flow cytometry, Alexa488-MEK5 binding to MEKK2 WT; actives lie on both sides | AID 1531 | binding response (% of control), % at 10 µM | Q9Y2U5 | 290,000 tested, 1.1% active; in the data active = binding response below about 67% or above about 130%
# MEKK2wt confirm: raises or lowers MEK5 binding to wildtype human MEKK2, retest; shares compounds with MEKK3 PB1 HTS; bead flow cytometry, Alexa488-MEK5 binding to MEKK2 WT; actives lie on both sides; binding response (% of control), % at 10 µM; 5,900 tested, 2.4% active; AID 1892; in the data active = binding response below about 16% or above about 210%; inactive = in between
# MEKK2mut confirm: signal of MEK5 binding to mutant human MEKK2, retest; shares compounds with MEKK3 PB1 HTS; bead flow cytometry, Alexa488-MEK5 binding to MEKK2 mutant; percent response, % at 10 µM; 5,900 tested, 2% active; AID 1893; in the data active = percent response mostly above about 71%, no sharp cut-off; inactive = mostly below about 38%;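 note: higher means compound restores mutant binding toward wildtype level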
# MEKK3 confirm: MEKK3-MEK5 PB1 inhibition, single concentration confirmation; shares compounds with MEKK3 PB1 HTS; bead flow cytometry, Alexa488-MEK5 binding to MEKK3; hits give low values; binding response (% of control), % at 10 µM; 5,900 tested, 1.8% active;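 active = binding response below 72% of control, or above a set upper limit, though filed actives all read lower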;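 note: lower values mean stronger disruption of MEK5 binding to MEKK3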
# A number is an active result; – = inactive; · = no result given; [ ] = remark or other dose.
SMILES,MEKK3 PB1 HTS,MEKK2mut PB1 HTS,VLA-4 inh,MEKK2 WT-MEK5,MEKK2wt confirm,MEKK2mut confirm,MEKK3 confirm
O=C(CSc1nc2ccccc2c2c1CCCC2)N1CCOCC1,–,–,–,–,·,·,·
Cc1ccc(C(=O)CSc2nnc(-c3ccccc3)o2)cc1,1.0[inhibitor],–,–,-2.0[inhibitor],–,–,–
Cc1occc1C(=O)N(Cc1nc(-c2ccccc2)no1)C(C)C,–,–,–,–,·,·,·
c1ccc(CNc2nc(NCc3ccccc3)c3ccccc3n2)cc1,–,140.0,–,262.0,256.0,116.0,–
Cc1ccc(CNC(=O)C2CC(=O)N(CCC(C)C)C2)cc1 (centres undefined),5.0[inhibitor],–,–,8.0[inhibitor],–,–,–
O=C(CCN1CCC(c2ccccc2)C1)c1ccccc1 (centres undefined),–,–,–,–,·,·,·
CCOC(=O)c1c(C)[nH]c(C)c1S(=O)(=O)N1CCN(C(=O)c2ccco2)CC1,–,–,–,–,·,·,·
O=C(N/N=C\c1cccc(Cl)c1)c1n[nH]c2c1CCCC2,–,–,–,–,·,·,·
Cc1nn(-c2ccc(F)cc2)c2sc(C(=O)O)cc12,2.0[inhibitor],–,–,-1.0[inhibitor],–,–,–
Cc1ccc(S(=O)(=O)Nc2ccc(-c3nnc(SCc4ccccc4Cl)o3)cc2)cc1,–,–,–,–,·,·,·
CSc1ccccc1NS(=O)(=O)c1cccc2nonc12,–,–,–,–,·,·,·
COc1ccc2c3c([nH]c2c1)C(C)N(CCC(=O)NN)CC3 (centres undefined),–,–,–,140.0,–,–,–
COc1ccc(C(=O)Nc2ccc3c(c2)C(=O)N(C)C3=O)cc1OC,–,–,–,–,·,·,·
CCOc1ccc(NC(=O)c2ccc(OC)cc2)cc1,126,–,–,–,–,–,–
O=Cc1cc(Cl)ccc1OCCN1CCC(Cc2ccccc2)CC1,–,–,–,140,–,–,–
CS(=O)(=O)c1ccc2nc(NC(=O)CN3C(=O)C4CC=CCC4C3=O)sc2c1 (centres undefined),138.0,–,–,–,–,–,–
CCCCn1c(N)c(N(Cc2ccccc2OC)C(=O)c2sccc2C)c(=O)[nH]c1=O,·,·,–,·,·,·,·
O=C1CC(=C(c2ccccc2)c2ccccc2)C(=O)N1CCCN1CCN(c2cccc(Cl)c2)CC1,–,–,–,–,·,·,·
COc1cccc(CC2(CO)CCCN(Cc3cc4ccccc4[nH]3)C2)c1 (centres undefined),–,–,–,148,–,–,–
CN(c1ccc(C(=O)N/N=C/c2cccc([N+](=O)[O-])c2)cc1)S(=O)(=O)c1ccccc1,–,–,–,–,·,·,·
CN(C)c1nc(N/N=C/c2ccccc2O)nc(Nc2ccc(F)cc2)n1,–,–,–,140,–,–,–
CN(C)C(CNC(=O)C1CCN(S(=O)(=O)c2cccc(Cl)c2Cl)CC1)c1ccccc1 (centres undefined),–,–,–,–,·,·,·
CCN1CCCC1CNC(=O)c1cc2c(-c3ccc(Cl)cc3)nn(C)c2s1 (centres undefined),–,29,–,210,–,–,–
CC(C)COCC1CC2(CC(C)C(=O)CC2=O)C(=O)O1 (centres undefined),123,–,–,–,–,–,–
OCCCNC(=S)Nc1ccc2nccnc2c1,–,–,–,–,·,·,·
SMILES,MEKK3 PB1 HTS,MEKK2mut PB1 HTS,VLA-4 inh,MEKK2 WT-MEK5,MEKK2wt confirm,MEKK2mut confirm,MEKK3 confirm
CCOC(=O)c1c(C)n(C)c2ccc(OCC(O)CN3CCN(C)CC3)cc12 (centres undefined),–,–,–,–,·,·,·
CC1=N/C(=C\c2ccc([N+](=O)[O-])cc2)C(=O)N1c1ccc(Br)c(C)c1,82[inhibitor],–,–,-2.0,–,–,–
O=C(Nc1cccnc1)c1cc(F)c(F)cc1Cl,1.0[inhibitor],–,–,1.0[inhibitor],–,–,–
Cc1cc(C)cc(OCCCCCNCCO)c1,–,–,–,–,·,·,·
FC(F)Sc1ccc(NC(=S)NC2CCC(NC(=S)Nc3ccc(SC(F)F)cc3)CC2)cc1 (centres undefined),–,–,–,145.0,–,–,–
Cn1cc([N+](=O)[O-])c(C(=O)NCc2ccco2)n1,–,–,–,–,·,·,·
Cc1ccc(S(=O)(=O)N(CC(=O)N2CCOCC2)c2ccc(C(C)C)cc2)cc1,–,–,–,–,·,·,·
O=C(/C=C/c1cccc([N+](=O)[O-])c1)NCCSCc1ccccc1Cl,–,–,–,–,·,·,·
CC(C)(C)n1nnnc1C(c1cccs1)N(Cc1ccccc1)Cc1cccnc1 (centres undefined),–,–,–,–,·,·,·
Nc1ccc(-c2ccc(N)c(C(=O)O)c2)cc1C(=O)O,44[inhibitor],–,–,46[inhibitor],–,–,–
CCn1c(C)cc(/C=C2\NC(=O)N(CC(=O)Nc3cccc(C)c3)C2=O)c1C,–,–,–,–,·,·,·
COc1cc(C(=O)NCC(c2ccccc2)N(C)C)ccc1OCc1c(C)noc1C (centres undefined),·,·,–,·,·,·,·
O=C(O)C(c1ccccc1)N1C(=O)/C(=C\c2ccc(-c3ccc(Br)cc3)o2)SC1=S (centres undefined),–,–,·,65.0[inhibitor],–,–,–
CCc1ccc(NC(=O)C/C(C)=N/NC(=O)OCc2ccc(OC)cc2)cc1,136,–,–,–,–,–,–
Cc1csc(NC(=O)c2sc3nc(-c4cccs4)ccc3c2N)n1,–,–,–,66[inhibitor],–,–,–
O=C(c1ccco1)N1CCN(CC(O)Cn2c3ccccc3c3ccccc32)CC1 (centres undefined),129,–,–,–,–,–,–
Oc1c(Br)cc(C=Nc2ccc3nc(-c4ccccc4)[nH]c3c2)c(O)c1Br,–,–,–,56[inhibitor],–,–,–
Cc1ccc2c(c1)c1c(n2CC(O)CN2CCCCCC2)CCCC1 (centres undefined),–,–,–,–,·,·,·
C[N+]1=C(/C=C/Nc2ccccc2Cl)C(C)(C)c2ccccc21,–,–,–,–,·,·,·
COc1ncnc2c1sc1nc(-c3ccccc3)c3c(c12)CCCC3,146.0,–,–,–,–,–,–
